MITF inhib – MITF inhibition; 0.28% of 37,000 active; TRPM1 promoter luciferase, luminescence, 24 h; inhibition, % (concentration not given with the values); AID 2240; in the data active means inhibition above about 85%; inconclusive means no clear call, values can overlap the other calls; inactive means below about 68%;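 further: human melanocyte line stably carrying TRPM1 promoter luciferase reporter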
Hedgehog inh – blocks Sonic Hedgehog signaling. 2.1% of 22,000 active. inhibition, % (no concentration beside the values). Shh-LIGHT2 Gli-luciferase reporter, 30 h. AID 2313;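 active means mean inhibition across valid replicates above about 65%, limit read from the data; inconclusive means mean under the limit, yet half or more replicates past it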;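 further: pathway switched on by Shh-conditioned medium diluted 1 in 25 in low serum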
NOMO-1 viab – STK33 inhibitor candidate reducing NOMO-1 cell viability; NOMO-1 AML viability, CellTiter-Glo luminescence, 72 h; inhibition, % (test concentration not listed); 7.5% of 37,000 active; AID 2330; in the data active means inhibition above about 80%; inconclusive means no clear call, values can overlap the other calls
PD-1 reverse act – activators reversing PD-1 mediated T-cell inhibition; activation, % (concentration not given with the values); AID 2316; 29,000 tested, under 10 active; primary human CD4 T cells, PD-L1 beads, CellTiter-Glo 96 h; call rule not given here;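 further: 0% = median vehicle wells and 100% = positive control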
* = called active by the depositor; ? = inconclusive; / = not tested or not shown; ! = not active in a repeat. Rows were chosen to be rich in hits. Some 8.1% of all compounds tested hit in one or more screens of this group.

SMILES	MITF inhib	Hedgehog inh	NOMO-1 viab	PD-1 reverse act
C[C@H]1CN([C@@H](C)CO)C(=O)c2cccc(NS(=O)(=O)c3ccc(Cl)cc3)c2O[C@H]1CN(C)Cc1ccc(C(=O)Nc2ccccc2N)cc1	3	/	118*	-1
CC(=O)c1ccc(NC(=O)c2ccc(CSc3ccccn3)cc2)cc1	-23	/	-8	2
Nc1cc(-c2ccccc2)ccc1O	-1	/	63	-1
Cc1cc(Cl)ccc1OCCNS(=O)(=O)c1cc([N+](=O)[O-])ccc1C	-32	/	2	2
O=C1S/C(=C\c2ccc(N3CCOCC3)o2)C(=O)N1c1ccccc1	-34	/	132*	0
OC(Cc1cccnc1)(c1ccccc1)c1ccccc1	27	71*	9	-1
C/C1=C/CC(=O)C(C)C[C@H]2OC(=O)[C@H](C)C2[C@@H](O)C1 (some centres undefined)	6	-10	-10	2
COc1cc(SC)ccc1C(=O)NC1CC1	-1	36	25	4
C[C@H](CO)N1C[C@H](C)[C@H](CN(C)S(=O)(=O)c2cccs2)Oc2ccc(NC(=O)Nc3ccc4c(c3)OCO4)cc2CC1=O	24	0	86*	1
Cc1cccc(OCC(=O)Nc2cccc(-c3nc4ccccc4[nH]3)c2)c1C	-51	/	62	0
COc1ccccc1CC(=O)Nc1ccc(-c2noc(-c3ccc(OC)c(OC)c3)n2)cc1	-26	/	44	0
COc1ccc(OC)c(S(=O)(=O)N(C)CC(=O)N2CCOCC2)c1	-11	/	-16	3
N#Cc1c(NC(=O)COc2ccc3c(-c4ccccc4)cc(=O)oc3c2)sc2c1CCC2	12	/	96*	/
COc1ccc([N+](=O)[O-])cc1NC(=O)COc1ccc(C(C)(C)C)cc1Br	89*	/	14	0
C[C@H](CO)N1C[C@H](C)[C@H](CN(C)S(=O)(=O)c2ccc(Cl)cc2)Oc2c(NC(=O)Nc3ccc4c(c3)OCO4)cccc2C1=O	-13	110*	3	0
C[C@H](CO)N1C[C@H](C)[C@H](CN(C)S(=O)(=O)c2cccs2)Oc2ccc(NC(=O)Nc3ccc(C(F)(F)F)cc3)cc2CC1=O	21	/	123*	/
O=C1CN(C(=O)/C=C/c2ccccc2)C(c2ccccc2)c2cc(Br)ccc2N1 (centres undefined)	34	/	89*	-3
COc1ccc(/C=C2/C(=O)C(C)(C(C)C)CCC2C)cc1 (centres undefined)	-26	-20	94*	1
C[C@H]1CN([C@@H](C)CO)C(=O)Cc2cc(NS(=O)(=O)c3cccs3)ccc2O[C@@H]1CN(C)Cc1ccc(C(=O)Nc2ccccc2N)cc1	-18	/	45	0
COc1ccc2nc3c(cc2c1)c(=O)n(C)c(=O)n3C	5	-13	-4	7
C[C@H](CO)N1C[C@H](C)[C@H](CN(C)CC2CCCCC2)Oc2c(NC(=O)Nc3ccc(C(F)(F)F)cc3)cccc2C1=O	-2	40	116*	-5
Cc1ccc2c(c1)C(=O)C1(O)CCN(c3ccccc3)C1=N2 (centres undefined)	13	-254	109*	3
COc1cc2nc3occc3c(OC)c2cc1OCC(O)C(C)(C)O (centres undefined)	6	5	11	0
Cc1cc(NC(=O)CN(c2cc(Cl)ccc2C)S(C)(=O)=O)ccc1Br	-1	/	67	2
Cc1ccc(N2C(=O)/C(=C/C=C/c3ccccc3)SC2=S)cc1	-15	24	14	-2
SMILES	MITF inhib	Hedgehog inh	NOMO-1 viab	PD-1 reverse act
CCOc1ccc(Cl)cc1S(=O)(=O)n1cnc2ccccc21	33	/	114*	/
Cc1sc(/N=C/c2cn(Cc3ccccc3)c3ccccc23)c(C#N)c1C	-19	/	64	0
CNC(=O)CCc1cc2ccccc2[nH]1	6	1	6	0
CC1(C)CC(=O)C=C(Sc2nc3ccccc3o2)C1	77	87*	120*	-37
Cc1cc([N+](=O)[O-])ccc1NC(=O)CSc1nnnn1-c1ccccc1	17	/	26	1
COc1cc(Cl)c(C(Nc2ccccn2)c2cc(Cl)c3cccnc3c2O)cc1OC (centres undefined)	63	/	110*	/
CN(C)CCNc1nc(-c2noc(NCCN(C)C)n2)no1	-14	6	-31	1
Cc1csc(NC(=O)CSc2nc(C34CC5CC(CC(C5)C3)C4)ccc2C#N)n1	63	75*	105*	1
C[C@H]1CN([C@@H](C)CO)C(=O)Cc2cc(NC(=O)Nc3ccc(C(F)(F)F)cc3)ccc2O[C@H]1CN(C)Cc1ccc(C(=O)Nc2ccccc2N)cc1	34	/	127*	-2
COc1ccc(S(=O)(=O)Nc2ccc3c(c2)C(=O)N([C@@H](C)CO)C[C@@H](C)[C@H](CN(C)Cc2ccc(Cl)c(Cl)c2)O3)cc1	63	/	118*	1
O=C1C=C(NC2CCCC2)CC(c2ccccc2)C1 (centres undefined)	-5	7	111*	0
Nc1nnc(SCc2cccnc2)s1	-7	/	0	0
C[C@@H]1O[C@@H](O[C@H]2[C@H](O)[C@@H](O)[C@H](OC[C@H]3O[C@@H](OC(=O)[C@]45CCC(C)(C)CC4C4=CCC6[C@@]7(C)CC[C@H](O)C(C)(C)C7CC[C@@]6(C)[C@]4(C)CC5)[C@H](O)[C@@H](O)[C@@H]3O)O[C@@H]2CO)[C@H](O)[C@H](O)[C@H]1O (some centres undefined)	45	76*	122*	-10
CCn1c(SCC(=O)Nc2ccc(C(C)=O)cc2)nnc1-c1cc(Br)ccc1O	20	/	22	-1
Cc1ccc(-n2c(SCC(=O)Nc3ccc(Br)cc3)nnc2-c2ccco2)cc1	15	/	26	-5
CCOC(=O)c1sc(SC)c2c1CC(c1ccc(OC)cc1)CC2=O (centres undefined)	6	19	-11	0
COc1cccc(CN2CCN(C(=S)Nc3ccc(S(N)(=O)=O)cc3)CC2)c1	29	/	12	0
COc1ccc(NC(=O)Nc2ccc3c(c2)C(=O)N([C@@H](C)CO)C[C@@H](C)[C@@H](CN(C)Cc2ccc(Oc4ccccc4)cc2)O3)cc1	6	94*	117*	-5
C[C@H]1CN([C@@H](C)CO)C(=O)Cc2cc(NC(=O)Nc3ccc(C(F)(F)F)cc3)ccc2O[C@H]1CN(C)Cc1ccc(Oc2ccccc2)cc1	-4	-24	26	1
C[C@H]1CN([C@@H](C)CO)C(=O)c2cccc(NC(=O)Nc3cccc4ccccc34)c2O[C@H]1CN(C)C(=O)Nc1ccc(F)cc1	16	14	87*	-5

Source: PubChem BioAssay (Broad Institute)
